DSG3 Ab inh = inhibitors of pemphigus antibody binding to DSG3, primary screen, biochemical, bead-based, flow cytometry, scFv-GFP; binding (percent of control), % at 10 µM; DSG3-coupled beads, scFv-anti-DSG3-GFP binding; active compounds read low; 310,000 tested, 0.48% active; Desmoglein-3 (Homo sapiens), P32926;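 active = binding more than 3 SD below its plate's average and above zero; inconclusive = below that plate limit but binding exactly zero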;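 note: hits lower antibody fragment binding to DSG3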
MPTP block = mitochondrial permeability transition pore inhibitors, primary screen, biochemical, isolated mouse mitochondria, absorbance | Ca2+ swelling absorbance, 30 min | inhibition, % at 10 µM | 360,000 tested, 1.4% active;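 active = inhibition of 50% or more, scaled per plate between neutral and stimulator controls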;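 note: 0% = DMSO wells given calcium and 100% = 1 mM EGTA wells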
ADAM10 inh = human ADAM10 inhibitors, primary screen, biochemical, QFRET, HTS. recombinant ADAM10, EDANS/DABCYL FRET peptide cleavage, 3 h. inhibition, % at 7 µM. 370,000 tested, 0.62% active. AID 720582, 2013;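 active = inhibition above a per-campaign cutoff equal to the mean of compounds falling between control-based bounds plus 3 SD, cut at about 20% in these data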;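 note: 0% = DMSO wells while the 100% control is not disclosed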
rCAG binder = binders of r(CAG) RNA repeats, primary screen, biochemical, fluorescence; r(CAG) RNA repeat, TO-PRO-1 dye displacement fluorescence; inhibition, % at 3 µM; 370,000 tested, 1.3% active; AID 651821, 2012;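 active = inhibition above the plate cutoff, the mean of all test compounds on that plate plus 3 SD, cut at about 35% in these data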;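 note: 0% = DMSO alone and 100% = 100 µM mitoxantrone as full dye displacement; higher means more dye released from RNA so lower well fluorescence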
proKLK7 act = proKLK7 zymogen activators, primary screen, biochemical, fluorescence intensity; Kallikrein-7 (Homo sapiens), P49862; purified proKLK7, EDANS-DABCYL substrate fluorescence; 100% is mature enzyme control, 0% vehicle; activation, % at 7 µM; 370,000 tested, 0.9% active; AID 652039, 2013;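 active = activation above the mean of all tested compounds plus 3 SD, computed per campaign excluding outliers beyond control limits, cut at about 13% in these data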
Target sequence (P49862 whole entry, looked up): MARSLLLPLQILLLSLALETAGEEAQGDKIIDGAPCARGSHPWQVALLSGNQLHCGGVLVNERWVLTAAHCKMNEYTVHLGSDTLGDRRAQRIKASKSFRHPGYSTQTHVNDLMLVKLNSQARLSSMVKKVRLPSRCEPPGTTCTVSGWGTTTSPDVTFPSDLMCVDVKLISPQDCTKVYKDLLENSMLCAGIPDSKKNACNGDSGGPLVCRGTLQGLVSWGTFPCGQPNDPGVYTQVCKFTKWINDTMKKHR
ADAM17 inh = ADAM17 inhibitors, primary screen, biochemical, QFRET | Disintegrin and metalloproteinase domain-containing protein 17 (Homo sapiens), P78536 | recombinant ADAM17, EDANS/DABCYL FRET peptide cleavage | inhibition, % at 6.95 µM | 370,000 tested, 0.83% active | AID 720648, 2013;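 active = inhibition above the mean of compounds lying between control limits plus 3 SD, set per campaign, cut at about 8.5% in these data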;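 note: 0% = DMSO-only wells as the low control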
* hit, by the source's call; i = inactive; ? = inconclusive; . = no result shown. Sampled rows, rich in hits. Any-hit rate of the full collection: about 4.7%.

SMILES | DSG3 Ab inh | MPTP block | ADAM10 inh | rCAG binder | proKLK7 act | ADAM17 inh
COc1cccc(CNCc2ccc(OC)cc2OC)c1 | 106.7 | 0.7 | 6.4 | 5.8 | -0.4 | -2.1
Cc1ccc(N(CC(=O)NCc2ccncc2)S(C)(=O)=O)cc1Cl | 101.4 | -0.5 | -6.4 | 2.3 | 0.1 | -2.9
CCCCN(CC)C(=O)c1ccc(Cl)c(Cl)c1 | . | -1.0 | -4.5 | -5.5 | -0.3 | -1.8
Cc1ccc(NC(=O)c2csc(-c3ccccc3)c2C)cc1 | -23.8* | 11.0 | -10.6 | 0.3 | 0.4 | -5.3
COc1ccccc1NS(=O)(=O)c1cccc(C(=O)NNC(=O)C(C)NC(=O)c2ccco2)c1 (stereo not drawn) | 100.5 | -0.9 | 1.3 | 2.6 | -0.3 | -1.2
O=[N+]([O-])c1ccc(NCCNc2ccc([N+](=O)[O-])cc2)cc1 | -6.8* | 6.8 | -1.8 | 2.8 | 0.5 | -1.6
CC1CCCC(NC(=O)c2cc(S(=O)(=O)N3CCCCC3)c[nH]2)C1C (stereo not drawn) | . | -1.0 | -9.4 | 1.3 | 0.0 | -1.1
COc1cc2ccccc2cc1C(=O)Nc1ccc(Br)cn1 | 88.8* | -0.1 | -4.8 | 2.9 | -0.6 | -4.7
COc1cc(/C=C2/N=C(c3ccccc3)OC2=O)c(F)cc1OCc1ccccc1 | 97.0 | 3.0 | 6.7 | 40.1* | 0.4 | -2.2
O=C(Nc1cc(Cl)ccc1Oc1ccccc1)c1cnccn1 | 66.1* | -2.4 | -3.0 | 1.1 | -0.3 | -3.6
COc1ccc(C2=NN(c3nc(-c4ccccc4)c(CC(=O)O)s3)C(c3ccco3)C2)cc1 (stereo not drawn) | 124.2 | 2.8 | -58.1 | 45.7* | -0.4 | -14.5
CCOC(=O)c1cc2c(=O)n3cccc(C)c3nc2n(Cc2ccco2)c1=NC(=O)c1ccc(C)cc1 | 116.4 | -0.3 | . | . | . | .
O=C(CCn1nc(-c2ccc(Cl)cc2)c2ccccc2c1=O)NN1CCOCC1 | 81.8* | 1.9 | -4.0 | -5.4 | 0.8 | -5.5
C=CCn1c(N)c(C(=O)NCc2ccco2)sc1=S | 101.1 | 0.0 | -1.8 | -0.7 | 0.2 | -3.3
CCCCOCCCNC(=O)C[C@@H]1C(=O)N(CCc2ccc(Cl)cc2)C2=CCCCC[C@]21C(=O)OC | . | . | 4.7 | 1.2 | 0.5 | 2.1
CCc1cccc(NC(=O)Cc2ccc([N+](=O)[O-])cc2)c1 | 91.5 | 14.2 | 8.7 | 5.7 | -0.3 | 0.9
CCOc1ccc(-n2nc3ccc(NC(=O)c4ccc5c(c4)OCCO5)cc3n2)cc1 | 5.0* | 3.0 | -49.0 | 3.0 | -0.2 | -29.6
C[C@H](CO)N1C[C@H](C)[C@@H](CN(C)C(=O)CCC(F)(F)F)OCc2cn(nn2)CCCC1=O | . | . | 4.9 | 2.3 | -0.6 | -1.8
COC(=O)C1CN(C2CCCC2)CCS(=O)(=O)N1Cc1ccccc1 (stereo not drawn) | . | . | -11.7 | 1.5 | -0.2 | -4.4
CCOc1ccccc1NCc1cc(=O)oc2cc(C)c(O)cc12 | 86.0* | 1.1 | -4.6 | 7.8 | -0.6 | -5.7
O=C(Nc1ccc(Nc2ccncc2)cc1)c1ccc(Nc2ccnc3ccc([N+](=O)[O-])cc23)cc1 | 59.9* | 5.6 | -15.7 | 19.9 | 0.0 | -20.2
CN1NC(=O)c2ccccc2NC1=S | . | . | -2.7 | 2.4 | 0.2 | -1.6
CCOC(=O)CNC(=O)CSc1nc(C)cc(C)c1C#N | 105.1 | -0.6 | -7.5 | -3.3 | 2.1 | -4.2
NCc1ccc(OCCCN2CCC(C(O)(C3=CCCC3)c3ccccc3)CC2)cc1 (stereo not drawn) | . | . | -15.0 | 7.2 | 0.3 | -6.5
CCN(CC)c1ccc(/C=N/NC(=O)c2ccoc2C)c(O)c1 | 48.3* | 4.4 | -39.1 | 7.0 | -5.7 | -17.6
SMILES | DSG3 Ab inh | MPTP block | ADAM10 inh | rCAG binder | proKLK7 act | ADAM17 inh
Cc1cc(=O)n2[nH]cc(-c3ccccc3)c2n1 | 85.0 | -0.9 | -46.2 | 4.4 | -7.7 | -22.6
CC1=Nc2ccccc2/C1=C/c1sc(=S)n(-c2cccc(C(=O)O)c2)c1O | 101.0 | 2.8 | 10.0 | 72.4* | 0.1 | -1.1
CCOC(=O)Cc1nnc(NC(=O)Nc2ccccc2)s1 | . | 0.1 | 0.1 | 34.6* | 0.0 | -3.8
CC(=O)Nc1ccc(NC(=S)NC(=O)c2ccc(-c3ccccc3)cc2)cc1 | 70.9* | 16.4 | -15.2 | -0.5 | 0.2 | -3.0
CCCC(C)NC(=O)c1ccc(F)cc1 (stereo not drawn) | 27.4* | -1.0 | -1.4 | 0.4 | 0.2 | -4.6
Cc1cc(C(=O)NNC(=O)Nc2ccc(Cl)cc2)no1 | 95.0 | 1.2 | -7.5 | 0.0 | -0.5 | 0.3
COc1ccccc1NS(=O)(=O)c1ccc(N/N=C/C=C/c2ccccc2[N+](=O)[O-])c([N+](=O)[O-])c1 | 88.2 | 2.1 | -1.4 | 5.7 | 0.1 | 0.5
COc1cc(/C=C2\SC(=S)N(c3cccnc3)C2=O)ccc1O | 68.5* | 7.1 | 7.2 | 7.3 | 0.0 | 4.3
O=C(N[C@H](C(=O)N1CCC[C@H]1C(=O)NC1CCCC1)c1ccccc1)c1ccccc1 | . | . | -7.2 | -0.2 | 0.8 | -5.4
Nc1ccc2cccc(O)c2c1 | 63.5* | 2.8 | -0.7 | 15.0 | -0.7 | -0.7
Cc1cccc(NC(=S)N(Cc2ccc(Cl)cc2)Cc2ccc(C(=O)O)cc2)c1 | 98.1 | -3.5 | -3.5 | 27.1 | 0.0 | -1.0
COC(=O)[C@H]1C[C@@]2(O)CN(S(=O)(=O)c3ccc(C)cc3)C[C@@]2(OC(=O)Nc2c(C)noc2C)C[C@H]1C(=O)OC | 112.7 | 3.4 | -4.2 | 3.1 | 0.1 | 0.2
NC(=O)c1ncn([C@@H]2O[C@H](C(=O)N3CCN(Cc4ccccn4)CC3)[C@@H](O)[C@H]2O)n1 | . | . | 1.4 | 2.6 | 0.2 | 1.1
Cc1ccc(S(=O)(=O)N2[C@@H](c3ccc(C(C)(C)C)cc3)C(C(=O)O)=CC[C@H]2c2ccc(Cl)cc2)cc1 | 96.1 | 1.1 | 10.1 | 89.4* | 0.5 | 5.6
COc1cc2c(cc1NC(=O)Nc1ccccc1)oc1ccccc12 | 112.2 | 3.3 | -56.0 | 35.1* | -2.5 | -15.3
O=C1c2c(O)cccc2Cc2cccc(O)c21 | 63.8* | 3.1 | -6.5 | 6.7 | 0.5 | -0.6
Cn1c(C(=O)NCCCN2CCOCC2)cc2c(=O)n(C)c3ccccc3c21 | 83.5* | -0.8 | -49.1 | 5.3 | -0.7 | -10.3
CCS(=O)(=O)C1=NSC2=NC(=O)/C(=C\c3ccc(OS(=O)(=O)c4ccccc4)c(OC)c3)C(=N)N21 | ? | -2.2 | . | . | . | .
CCC(=O)c1cc2c(C)cc(=O)oc2c(C)c1O | 51.2* | 0.0 | -24.5 | -2.4 | -1.0 | -7.6
N#Cc1c(C(F)(F)F)cc(-c2ccccc2)[nH]c1=O | 102.9 | 13.2 | i | 19.5 | 25.5* | i
O=C(Nc1ccc2c(c1)oc1ccccc12)c1ccncc1 | -8.2* | 0.0 | -125.1 | 7.7 | 0.1 | -30.7
